Most compounds without a hit are left out; they make up all but 28% or so of the library.
CYP2C9 activ: CYP2C9 (human) activation; 96,000 tested, 1.4% active; activation factor at 5 µM; P11712; AID 1024; recombinant CYP2C9, luciferin-H conversion, luminescence; stronger effect = higher value; factor 1 = untreated enzyme, 0 = blocked;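 active = activation factor of 2 or more for CYP2C9 at a 5 µM dose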;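 also: 0 = sulfaphenazole-blocked wells and 1 = vehicle-only wells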
Target sequence (P11712 whole entry, looked up): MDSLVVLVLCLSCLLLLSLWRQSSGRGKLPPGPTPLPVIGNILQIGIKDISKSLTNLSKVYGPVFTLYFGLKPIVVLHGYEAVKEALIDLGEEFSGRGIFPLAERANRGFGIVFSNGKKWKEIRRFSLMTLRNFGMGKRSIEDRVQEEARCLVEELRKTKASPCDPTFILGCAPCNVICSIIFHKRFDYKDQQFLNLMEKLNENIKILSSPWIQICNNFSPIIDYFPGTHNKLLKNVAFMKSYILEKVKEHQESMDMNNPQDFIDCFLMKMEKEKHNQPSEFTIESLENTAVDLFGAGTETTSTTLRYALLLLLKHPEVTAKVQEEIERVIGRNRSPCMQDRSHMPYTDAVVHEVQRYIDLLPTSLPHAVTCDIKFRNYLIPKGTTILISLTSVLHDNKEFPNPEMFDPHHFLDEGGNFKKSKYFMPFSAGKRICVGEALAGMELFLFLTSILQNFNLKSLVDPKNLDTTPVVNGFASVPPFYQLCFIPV
CYP2C19 inhib: inhibitors of human CYP2C19 | CYP2C19 Supersomes, luciferin-H EGE luminescence, 30 min | AID 778 | 96,000 tested, 21% active | inhibition, % at 5 µM | P33261;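 active = CYP2C19 inhibition above a set limit at 5 µM in the primary screen, cut at about 50% in these data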;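 also: plate controls were negative control wells for no effect and 2.5 mM tranylcypromine positive control for full effect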
CYP2C9 inh: blocks human cytochrome P450 2C9; P11712; inhibition, % at 5 µM; CYP2C9 Supersomes, luciferin-H conversion, luminescence; 96,000 tested, 20% active;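 active = blocking of liver enzyme CYP2C9 beyond about 50% at 5 µM, limit read from the data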
CD11b adhes inh: inhibitors of human CD11b/CD18 binding to fibrinogen; K562 CD11b/CD18 adhesion to fibrinogen, ATPlite luminescence; Mn2+ added to activate the integrin; inhibition, % at 10 µM; 93,000 tested, 0.54% active; AID 1497;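 active = primary inhibition of 50% or more at 10 µM, then 40% or more on retest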
CYP2C19 act: cytochrome P450 2C19 (human) activation; P33261; recombinant CYP2C19, luciferin-H EGE luminescence; stronger effect = higher value; 0 = fully inhibited enzyme, 1 = untreated enzyme; activation factor at 5 µM; 96,000 tested, under 10 active; AID 1025;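 active = activation factor of at least 2 at 5 µM in the primary screen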;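 also: 0 = wells with 2.5 mM tranylcypromine and 1 = vehicle-only wells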
Mac1 fbg enh: CD11b/CD18-fibrinogen binding enhancement; K562 CD11b/CD18 adhesion to fibrinogen, ATPlite luminescence; P05107+P11215; AID 1499; activation, % at 10 µM; 93,000 tested, 0.07% active;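 active = 10 µM primary screen giving 50% or more activity, confirmed by 40% or more on retest at that dose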
An asterisk follows results filed as active.

CC(C)COCC1CC2(CC(C)(c3csc(N)n3)OC2=O)C(=O)O1 (stereo unspecified) was read as CYP2C9 activ 1.2, CYP2C19 inhib 3, CYP2C9 inh -22, CD11b adhes inh -10, CYP2C19 act 1 and Mac1 fbg enh 4.
For COC(=O)c1ccc(C2C(C(C)=O)=C(O)C(=O)N2CCO)cc1 (stereo unspecified) the results were CYP2C9 activ 1, CYP2C19 inhib 0, CYP2C9 inh 3, CD11b adhes inh 3, CYP2C19 act 1 and Mac1 fbg enh -3.
CC12CCC(C(=O)Nc3ccccc3)(C/C1=N\O)C2(C)C (stereo unspecified) was read as CYP2C9 activ 1, CYP2C19 inhib 78*, CYP2C9 inh 1, CD11b adhes inh -9, CYP2C19 act 0.2 and Mac1 fbg enh -2.
`COc1cccc(NS(=O)(=O)c2nc3nc(C)cc(C)n3n2)c1` gave CYP2C9 activ 1.1, CYP2C19 inhib -4, CYP2C9 inh -7, CD11b adhes inh -14, CYP2C19 act 1 and Mac1 fbg enh -2.
`CCCCCSc1nnc(-c2cc(Br)ccc2N)c(=O)[nH]1` gave CYP2C9 activ 0.4, CYP2C19 inhib 11, CYP2C9 inh 60*, CD11b adhes inh 35, CYP2C19 act 0.9 and Mac1 fbg enh -3.
Screening COc1ccc(NC(=O)Nc2ccccc2C)c(OC)c1 returned CYP2C9 activ 1, CYP2C19 inhib 21, CYP2C9 inh 1, CD11b adhes inh -10, CYP2C19 act 0.8 and Mac1 fbg enh -5.
`CCSc1nc(N2CCCCC2)c2c(c1C#N)CCCC2` gave CYP2C9 activ 0.1, CYP2C19 inhib 69*, CYP2C9 inh 93*, CD11b adhes inh 27, CYP2C19 act 0.3 and Mac1 fbg enh -2.
For C=CCOC(=O)/C(=C\c1cccc2ccccc12)NC(=O)c1ccccc1 the results were CYP2C9 activ 0.2, CYP2C19 inhib 82*, CYP2C9 inh 78* and CYP2C19 act 0.2.
Screening COc1ccc(-c2nnn(CC(=O)Nc3sc4c(c3C#N)CCCC4)n2)cc1 returned CYP2C9 activ 0.5, CYP2C19 inhib 18, CYP2C9 inh 54*, CD11b adhes inh -19, CYP2C19 act 0.8 and Mac1 fbg enh 53.
For O=C(c1ccccc1)c1nn(-c2ccc(Cl)cc2)cc1C(=O)c1cc2ccccc2oc1=O the results were CYP2C9 activ 0.3, CYP2C19 inhib 26, CYP2C9 inh 67*, CD11b adhes inh 4, CYP2C19 act 0.7 and Mac1 fbg enh -3.
For COCCNC(=O)CN(c1cc(Cl)ccc1OC)S(C)(=O)=O the results were CYP2C9 activ 0.9, CYP2C19 inhib 7, CYP2C9 inh 10, CD11b adhes inh -18, CYP2C19 act 0.9 and Mac1 fbg enh 4.
`CCn1cc2c(c1-c1cccc(C)c1)c(=O)n(C)c(=O)n2C` gave CYP2C9 activ 1.1, CYP2C19 inhib 15, CYP2C9 inh -6, CD11b adhes inh -8, CYP2C19 act 0.8 and Mac1 fbg enh -3.
For Cc1csc(NC(=O)Cc2nn(C)c(=O)c3ccccc23)n1 the results were CYP2C9 activ 0.8, CYP2C19 inhib -7, CYP2C9 inh 16, CD11b adhes inh 45, CYP2C19 act 1.1 and Mac1 fbg enh -7.
Screening CCC1CCCCN1C(=O)CSc1nnc(CNC(=O)c2cc(OC)c(OC)c(OC)c2)o1 (stereo unspecified) returned CYP2C9 activ 0.7, CYP2C19 inhib 6, CYP2C9 inh 30, CD11b adhes inh 20, CYP2C19 act 0.9 and Mac1 fbg enh 0.
For CC1Cc2cc(-c3csc(NC(=O)Cc4cccs4)n3)ccc2N1S(C)(=O)=O (stereo unspecified) the results were CYP2C9 activ 0.1, CYP2C19 inhib 77*, CYP2C9 inh 92*, CD11b adhes inh 92, CYP2C19 act 0.2 and Mac1 fbg enh -7.
`CCS(=O)(=O)c1nc2ccccc2n1Cc1ccccc1Cl` gave CYP2C9 activ 0.4, CYP2C19 inhib 91*, CYP2C9 inh 62*, CD11b adhes inh 1, CYP2C19 act 0.1 and Mac1 fbg enh -4.
`CCOc1cc(C(=S)N2CCCCC2)ccc1OS(=O)(=O)c1ccc(Br)cc1` gave CYP2C9 activ 0.3, CYP2C19 inhib 56*, CYP2C9 inh 69*, CD11b adhes inh 2, CYP2C19 act 0.4 and Mac1 fbg enh 4.
O=C(COc1ccc(C(=O)c2ccccc2)cc1)NCC1CCCCC1 was read as CD11b adhes inh 56 and Mac1 fbg enh -4.
`CCn1c(=O)cc(OCC(=O)NCC2CCCO2)c2ccccc21` (stereo unspecified) gave CYP2C9 activ 1.2, CYP2C19 inhib 0, CYP2C9 inh -23, CD11b adhes inh -22, CYP2C19 act 1 and Mac1 fbg enh -1.
For CCc1cc2c(=O)nc3n(c2s1)Cc1ccccc1/C3=C(/O)c1cccc([N+](=O)[O-])c1 the results were CYP2C9 activ 0.5, CYP2C19 inhib -13, CYP2C9 inh 52*, CD11b adhes inh -1, CYP2C19 act 1.1 and Mac1 fbg enh -3.
For Cc1ccc(S(=O)(=O)N2C(=O)C(c3ccccc3)SC2=Nc2ccccc2)cc1 (stereo unspecified) the results were CYP2C9 activ 0.8, CYP2C19 inhib 14, CYP2C9 inh 21, CD11b adhes inh -8, CYP2C19 act 0.9 and Mac1 fbg enh -5.
`COc1ccc(CCNS(=O)(=O)c2ccc3c(c2)CCN3C(=O)C2CC2)cc1OC` gave CYP2C9 activ 0.3, CYP2C19 inhib 45, CYP2C9 inh 66* and CYP2C19 act 0.6.
CCOc1ccc(S(=O)(=O)NCCC2=CCCCC2)c2ccccc12 was read as CYP2C9 activ 1, CYP2C19 inhib 88*, CYP2C9 inh -1, CD11b adhes inh 8, CYP2C19 act 0.1 and Mac1 fbg enh -3.
For N#Cc1ccc2ccn(CC(=O)NC3CCCCCC3)c2c1 the results were CYP2C9 activ 0.7, CYP2C19 inhib 58*, CYP2C9 inh 27, CD11b adhes inh -14, CYP2C19 act 0.4 and Mac1 fbg enh -1.
`O=C(CCn1c(=S)[nH]c2ccccc2c1=O)N1CCOCC1` gave CYP2C9 activ 1.1, CYP2C19 inhib 6, CYP2C9 inh -8, CD11b adhes inh 13, CYP2C19 act 0.9 and Mac1 fbg enh 8.
Oc1ccc(C(=S)N2CCCCC2)cc1Cl was read as CYP2C9 activ 2*, CYP2C19 inhib 85*, CYP2C9 inh -102, CD11b adhes inh -21, CYP2C19 act 0.2 and Mac1 fbg enh -4.
Screening O/N=C/CCn1c(=S)sc2ccccc21 returned CYP2C9 activ 5.1*, CYP2C19 inhib 50, CYP2C9 inh -409, CD11b adhes inh -15, CYP2C19 act 0.5 and Mac1 fbg enh 3.
C/C(=C\C(=O)O)CC(=O)O was read as CYP2C9 activ 0.7, CYP2C19 inhib 7, CYP2C9 inh 30, CD11b adhes inh 6, CYP2C19 act 0.9 and Mac1 fbg enh -3.
